Drawing on ChEMBL document CHEMBL4513216, “Probing the Open Global Health Chemical Diversity Library for Multistage-Active Starting Points for Next-Generation Antimalarials” (ACS Infect Dis, 2020), this text covers INHIBITION for 112 compounds.

Structures are written as SMILES. Screen size: about 65,000 compounds; about 2,100 (3.2%) showed an effect of 50% or more. The median lay at about -52%. The sample as a whole holds a higher share of strong results than the screen did.

For the assay, the system named is Plasmodium falciparum. As to the kind of experiment: Screen against P. falciparum Asexual Blood Stage (ABS), at 5uM. The class given is functional, Dd2. The following applies: tested at 5 uM.
Regarding `CC(=O)N1CCN(C(=O)CN2CCCC2c2c(C)nn(C)c2C)CC1` (configuration not stated), the INHIBITION is given as -90.6%.

`CCNC(=O)C1CCN(c2cc(-c3ccccc3)nc3ccnn23)C1` (configuration not stated): the INHIBITION worked out at -26.4%. The result for `CCN1CCC(CNC(=O)C2(c3cccc(C)c3)CC2)C1` (configuration not stated) reads 0.0435%; that for `COCCNCc1ccc(OCC(=O)NC(C)(C)C)cc1`, -80.9%. Turning to `COCCN1CCN(C(=O)NC2CC2)Cc2ccc(C)nc21`, the INHIBITION is reported as -51.3%.

For the compound `Cn1ncc2c(NCCn3cccc3)nc(C3CCCC3)nc21`, the INHIBITION is recorded as 9.86%.

Take `CC(C)(C)CC(=O)NC(C)(C(N)=O)c1cccc(Cl)c1` (configuration not stated): the INHIBITION is on record as -54.6%.

For the compound `CN(Cc1ccco1)C[C@H]1OC[C@@H]2CCN(Cc3nccs3)C[C@@H]21`, the INHIBITION is 11.4%. In the case of `CSc1nccc(N2CCC3(CCCN(CCc4ccccc4)C3)C2)n1` (configuration not stated) it was 50.1%; in that of `CCOC(=O)N1CCCC2(CCN(Cc3ccccc3C#N)C2)C1` (configuration not stated), -71.9%; in that of `Cc1cnc(CN(Cc2cccc(O)c2)CC2CC2)cn1`, -23.7%. The result for `CCS(=O)(=O)N1CCc2ccc(NC(=O)Nc3cccc(F)c3)cc21` reads -51.9%; that for `CC(=O)N(Cc1ncc(C(C)C)o1)C1CCN(Cc2cc(C)no2)C1` (configuration not stated), 59%; that for `OC1(CN2CCC(Oc3cccnc3)CC2)CNCCOC1` (configuration not stated), -73.6%. In the case of `COc1cc(CCC(=O)NCC2CCCN2C)ccc1OCC(F)(F)F` (configuration not stated) it was 43.4%. Take `Cc1cnn(CCNCC(O)COc2ccc(Cl)cc2)c1` (configuration not stated): the INHIBITION came out at -16.9%.

`CN(Cc1ccccc1)C(=O)CSc1ccc2c(c1)OCCO2`: the INHIBITION is on record as -122%. The result for `COc1ccc(CNCCc2cc(F)cc3c2OCOC3)cc1OC` reads 21.3%; that for `NC(CC1CCCC1)c1ccccc1` (configuration not stated), 66.7%. In the case of `COc1cc(CNCCn2ccnc2)cc2c1OCO2` it was -86.4%. The result for `COc1ccc(S(=O)(=O)N2Cc3c(CN(C)C)nn(C)c3C2)cc1` reads 40.7%; that for `CCc1nc(C2CCCN2Cc2nnc(C3CCC3)o2)no1` (configuration not stated), -88%. With `CO[C@@H]1CCN(Cc2ccoc2)[C@H]1Cc1ccccc1`, the INHIBITION is listed as 61.4%. The result for `CC(C)c1cc(C(=O)N2CCOC3(CCCC3)C2)no1` reads -111%. Take `COc1cc(N2CCCC3(CCN(c4cccnc4)C3=O)C2)ncn1` (configuration not stated): the INHIBITION is -14.1%. With `COc1ccc(F)c(F)c1CN1CC(=O)N(c2ccccc2C)CC1C` (configuration not stated), the INHIBITION was 30.6%.

Regarding `Cc1noc(C)c1CN(C)C(=O)NC1CCOCC1`, the INHIBITION is 16%. In the case of `COCC(=O)N1CCC(Oc2cccc(C)c2)CC1`, the INHIBITION was -127%.

`CC(C)[C@@H]1CN(CCCOc2ccc(F)cc2)C[C@H]1NS(C)(=O)=O`: the INHIBITION is recorded as 53.7%. In the case of `COCCN1C[C@H]2[C@@H](C1)N(Cc1cnn(C)c1)CC[C@H]2OC` it was -59.7%; in that of `Cc1ccc(C2(O)CCN(C(=O)CCn3ccc(=O)[nH]c3=O)CC2)nc1`, -56.8%.

As for `CN1CCC(c2cncc(-c3cccc(Cl)c3)n2)CC1`, the INHIBITION was determined as 54.5%. `CCCN1CCC(CNC(=O)C2(c3cc(C)cc(C)c3)CCC2)C1` (configuration not stated): the INHIBITION is 41.6%. In the case of `CC(C)c1cccc(NC(=O)Cn2c(=O)n(C)c(=O)c3sccc32)c1` it was -34.2%.

Take `O=C1CCCCCN1Cc1ncnn1Cc1c(F)cccc1Cl`: the INHIBITION came to -29.5%.

Take `CN1CCC(Cc2cncc(-c3ccccc3C(=O)O)n2)C1` (configuration not stated): the INHIBITION was -92%. In the case of `COc1ccc(CN2C[C@@H]3CN(CCO)C[C@@H]3C2=O)cc1` it was 50.3%; in that of `Cc1ccc2c(c1)CN(C(=O)c1cnc(C)cn1)C(CN(C)C)CO2` (configuration not stated), -86.1%. In the case of `O=C(c1ccncc1)N1CC2(CCNCC2)c2cc(Cl)ccc21` it was 60%. In the case of `COc1cccc(CNC(Cc2cccs2)c2nc(C)c(C)s2)c1OC` (configuration not stated) it was -80.8%. With `COCC(=O)N1CCC2(C1)c1ccccc1S(=O)(=O)N2C` (configuration not stated), the INHIBITION is on record as -58.6%.

Regarding `Cc1nc(COC(=O)c2cccc3c2OCCO3)no1`, the INHIBITION is reported as -17%. In the case of `CCCc1nc(C[S+]([O-])Cc2cn3cccc(C)c3n2)no1` (configuration not stated) it was -22%; in that of `Cc1ccc(C(C(=O)NC(C)(C)CN2CCCC2)N(C)C)cc1` (configuration not stated), 52%. Regarding `c1ncn(Cc2ccc(CNCc3ccc4c(c3)OCCO4)cc2)n1`, the INHIBITION is 0.0598%.

For `O=C(CCc1nc(-c2ccsc2)no1)NCC1CCN(C2CC2)C1` (configuration not stated), the INHIBITION is listed as 2.06%. Consider `O=C1CC2(CCCCN2C(=O)Cc2ccccc2)CN1c1cccnc1` (configuration not stated), for which the INHIBITION is -37.3%. The result for `CCc1nnc2n1CCN(Cc1cccc3c1OCCO3)C2` reads 43.7%. The result for `CCc1nccn1-c1cccc(C2CCCN(C3CCCCC3)C2)n1` (configuration not stated) reads 53.2%; that for `c1cc(CNCCc2cn3ccccc3n2)c2c(c1)OCCCO2`, -57.2%; that for `Cc1nc(CN2CCC3(CC2)CC(=O)N(C)c2ccccc23)cs1`, -87.3%. In the case of `CN(c1ccc(Cl)c(C(=O)NCCCN2CCOCC2)c1)S(C)(=O)=O` it was -93.1%. On to `Cc1nccn1CCC1CCCCN1Cc1ccncc1` (configuration not stated), for which the INHIBITION was -88.5%. Take `N#Cc1ccc(N2CCCC3(CCC(=O)N3CC3CC3)CC2)nc1` (configuration not stated): the INHIBITION was -26.4%. The result for `COc1ccc(CN2C[C@@H]3OCCN(C)[C@@H]3C2)cc1` reads -42.1%; that for `CC(SCCC(=O)NC(N)=O)c1ccc(F)cc1F` (configuration not stated), -47%. In the case of `CC(C)c1ncc2c(n1)CN(CC(=O)Nc1ccc(Cl)cn1)CC2` it was -65.1%; in that of `CN(Cc1cccnc1)[C@@H]1CN(Cc2cnn(C)c2)[C@@H]2CCCO[C@H]12`, -11.9%; in that of `CCCn1ncc(CN(Cc2cccnc2)Cc2ccsc2)c1C`, -129%. In the case of `O=C(CCNCc1cccc(O)c1)N1CCc2sccc2C1` it was 52.1%. For the compound `CC1=C[C@@H](CN2CCN(C)CC2)[C@H](C(C)C)C[C@H]1Cc1nnc(C)o1`, the INHIBITION is listed as 16.4%. In the case of `Cc1cc(C(F)(F)F)nc(CNC(=O)CCn2cccn2)n1` it was -223%.

For `COc1c(CNCC(O)c2cccc(F)c2)c(C(C)C)nn1C` (configuration not stated), the INHIBITION is reported as 63.5%. The result for `CNc1ccc(CC2CCCN(Cc3c[nH]cn3)C2)nn1` (configuration not stated) reads -105%; that for `Cn1cc(CN2CCCC23CCN(S(C)(=O)=O)CC3)cn1`, -54.3%; that for `Cn1ccnc1CNCCNc1ncc(Cl)cc1Cl`, 41.8%. In the case of `Cn1cc(C[C@H]2[C@H](N3CCOCC3)CCN2c2ncc(F)cn2)cn1`, the INHIBITION is listed as -63.8%. The result for `CN(C)[C@@H]1C[C@@H](CO)N(C(=O)Nc2cccc(F)c2F)C1` reads -46.8%; that for `O=C(O)c1nnn(-c2cccc(C(F)(F)F)c2)c1-c1ccncc1`, -16.4%; that for `CCOc1ccc(CNC(C)c2cccc(S(=O)(=O)NC)c2)cc1` (configuration not stated), 47.6%.

Take `Cn1cc(CN2CC[C@@H]3[C@@H]2CCN3Cc2ccc3c(c2)OCO3)cn1`: the INHIBITION is -88.4%.

With `CCCc1nc(N2CCCN(c3ccncc3)CC2)c2cnn(C)c2n1`, the INHIBITION is listed as 65%. As for `CN(C)C(=O)c1cn2cc(-c3cccc(Cl)c3)n(CC3CC3)c(=O)c2n1`, the INHIBITION is recorded as -21.6%. The result for `CCn1cc2c(n1)CN(Cc1cnn(C)c1)CC2COCC1CC1` (configuration not stated) reads -28.3%; that for `COc1ccc([C@@H]2CN(Cc3cccnc3N)C[C@H]2N(C)C)cc1`, 53.9%.

With `CC(C)Nc1nc2c(cc1C(=O)NCC1CC1)CCN(CC1CC1)CC2`, the INHIBITION is -7.32%. As to `Cc1cc(C(=O)N2CCCC(N3CCCCCC3)C2)nn1C(C)(C)C` (configuration not stated), the INHIBITION turned out to be 55.5%. In the case of `Cc1ccc(CC(=O)N2CCC(Nc3ccc(C)nn3)CC2)cn1` it was 18.7%; in that of `CSCc1ccc(CNC2CCCN(c3ccc(C)nn3)C2)o1` (configuration not stated), -38.5%; in that of `O=C(NCc1cc[nH]n1)NCC(c1ccccc1)N1CCOCC1` (configuration not stated), -82.7%. In the case of `Cc1cc(C)n(C2CN(CC(=O)N(C)Cc3ccsc3)C2)n1` it was 26.5%. The result for `CCOCc1nc2c(c(N(C)Cc3snnc3C)n1)CCNCC2` reads -48%; that for `CN(C)c1nc(N)nc(CN2CCCC2c2cccs2)n1` (configuration not stated), 52%.

As to `CCS(=O)(=O)N1Cc2ccccc2CC1C(=O)OCc1cc(C)no1` (configuration not stated), the INHIBITION is -132%. Regarding `CN(Cc1ccc2c(c1)OCCO2)Cc1nnnn1-c1ccccc1`, the INHIBITION was -39.1%. The result for `Cc1ccc(-c2noc(CN3CCOC(CN(C)C)C3)n2)cc1F` (configuration not stated) reads 53.2%; that for `c1cnc(N2CCC3(CCN(CC4CCCC4)CC3)C2)nc1`, 43.8%; that for `CCN(C(C)=O)c1nc(CN2CCCCC2Cn2cncn2)cs1` (configuration not stated), 9.81%. In the case of `COCc1cn([C@@H]2c3ccccc3C3(CCNCC3)[C@H]2O)nn1` it was -24.9%; in that of `Cc1cc(C)c(CCNC(=O)CN2CCCN(C(N)=O)CC2)c(C)c1`, -67.4%; in that of `CC(C)CC(=O)N(C)Cc1nc(C(F)(F)F)cs1`, -49.5%. In the case of `Cc1nc(CNC(=O)Nc2cc(F)ccc2N2CCN(C)CC2)no1` it was -28.8%; in that of `Cc1nn(C)cc1CN1CCC(C2Nc3ccccc3S(=O)(=O)N2)CC1` (configuration not stated), -123%. Regarding `COCCn1cncc1Cn1cccc(C(F)(F)F)c1=O`, the INHIBITION is given as -90.4%. The result for `COc1ccc(C[C@H]2CNCC[C@H]2OC)cc1` reads 58%; that for `CN1CCCC(Cc2cncc(C(=O)N3CCOCC3)c2)C1` (configuration not stated), -133%. In the case of `CC(C)(CNC1CCCN(Cc2ccccc2F)C1)CN1CCOCC1` (configuration not stated) it was 56.4%; in that of `CC1=C[C@@H](CN2CCCC2)[C@H](C(C)C)C[C@H]1Cc1nnc(C)o1`, 0.0851%. With `CCCN1CCC(NCc2ccncc2)CC1`, the INHIBITION amounted to -47.1%. The result for `CNS(=O)(=O)c1cccc(C(C)NCc2ccccc2)c1` (configuration not stated) reads 59.4%. The result for `COCCO[C@H]1CCN(Cc2ccsc2)[C@H]1Cc1cccnc1` reads 14.6%; that for `Cc1cc(CN(C)C(C(=O)O)c2ccc(C(C)(C)C)cc2)on1` (configuration not stated), -96.1%. Take `c1cnc(N2CCC3(COCc4cnc(-c5cccnc5)nc43)C2)nc1` (configuration not stated): the INHIBITION was -78.5%. The result for `Cc1nc(C)c(C(=O)N2Cc3ccccc3OCC2CN(C)C)o1` (configuration not stated) reads -21.9%; that for `CCc1nc(CNCC2CCCN2c2cccnn2)cs1` (configuration not stated), 58.7%. The result for `CC(NC(=O)CSCC(N)=O)c1ccc(Oc2ccccc2)cc1` (configuration not stated) reads -25.1%; that for `CC(C)(C)c1csc(CCNC(=O)[C@H](c2ccccc2)n2cnnn2)n1`, -92.7%; that for `CC(C)Nc1ncnc2c1CCN(C(=O)c1ccncc1F)CC2`, -7.41%.

`Cc1nc(COC[C@H]2CCC[C@]23CN(C2CCOC2)CCO3)cs1` (some centres not stated): the INHIBITION is reported as -51.5%. The result for `CS(=O)(=O)NC[C@H]1Cn2c(-c3ccc(F)cc3)cnc2CO1` reads -34.5%; that for `Cc1noc(Cl)c1CCC(=O)N1CCc2sccc2C1`, 54.4%; that for `O=C(C1CCCCC1)N1CCC2(CCCN2CC2CC2)CC1`, -19.9%.
